In PubChem BioAssay AID1508622 (National Center for Advancing Translational Sciences (NCATS), 2021):
Activity calls are given as the source filed them. A call without a number means that no potency is given here. Calls come from the whole dose curve; as a rule, active = well fitted activation curve with a large enough effect; inconclusive = small, poorly fitted or top-dose-only effect; inactive = no such curve, though single readings can be large or run the other way.
Potency is the fitted concentration of half-maximal effect.

Experiment: Confirmatory qHTS for Identification of Small Molecule Activators of Huntingtin-Antisense Promoter Activity
Conditions: HEK293 HTT-AS promoter firefly luciferase reporter, 24 h; series mostly up to 57.5 µM
In short: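 Activity normalized between vehicle control (0%) and zero RLU (-100%) from firefly luminescence (Dual-Glo). Compounds, up to 57.5 uM final, incubated 24 h at 37C on HEK293 reporter cells plated 24 h earlier.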
With `Cc1nc(-c2ccc(Cl)cc2)sc1CCNC(=O)Cc1ccc(F)cc1` the Potency was “inactive”. With `CCc1ccc(CNC(=O)Cn2ccc3cc(S(=O)(=O)N4CCCCCC4)ccc32)cc1` the Potency was “inactive”. For `Cc1ccc(C(Nc2ccccn2)c2ccc3cccnc3c2O)cc1` (centres undefined), the Potency was “inactive”. For `O=C(Nc1ccc(Cl)c(Cl)c1)N(Cc1c[nH]c2ccccc12)C1CCCCC1`, the Potency was 2.39 µM (active). For `CCc1ccc(NC(=O)C2CCCN(S(=O)(=O)c3cccc4nsnc34)C2)cc1` (centres undefined), the Potency was “inactive”. For `COCCN1C(=O)c2[nH]nc(-c3ccccc3O)c2C1c1ccc(OCc2ccccc2)c(OC)c1` (centres undefined), the Potency was “inactive”. In the case of `COc1ccccc1N1CCN(S(=O)(=O)c2ccc(F)c(C(=O)Nc3ccc(Cl)cc3C(F)(F)F)c2)CC1`, the Potency is reported as “inactive”. With `CCC(C(=O)NCCc1ccc(SC)cc1)n1nc(C)c2c(C)n(-c3ccc(C)cc3)nc2c1=O` (centres undefined) the Potency was “inactive”. With `Cc1ccc(CNC(=O)c2ccc(CSc3nc4ccncc4n3Cc3ccc(C)cc3)cc2)cc1` the Potency was “inactive”. For `Cc1cc(NC(=O)c2cc(-c3ccc(F)cc3)on2)nn1Cc1ccc(Cl)cc1`, the Potency was “inactive”. In the case of `COc1ccc(NC(=O)CSc2nc(-c3cccs3)cc(C(F)(F)F)n2)cc1OC`, the Potency is reported as “inactive”. With `Cc1ccc(Cn2c(SCc3ccc(C(=O)N4CCCCC4)cc3)nc3ccncc32)cc1` the Potency was “inactive”. In the case of `O=C(Cc1ccccc1)Nc1cccc(-c2cn3cccnc3n2)c1`, the Potency is reported as 10.7 µM (active). For `Cc1csc2nc(COC(=O)c3ccccc3NC(=O)c3ccccc3Cl)cc(=O)n12`, the Potency was “inactive”. In the case of `CCc1ccccc1-n1c(SCC(=O)Nc2ccc(C)cc2)nc2n[nH]c(C)c2c1=N`, the Potency is reported as “inactive”. For `CCCC(=O)Nc1nnc(SCc2cc(=O)c3ccc(C)cc3[nH]2)s1`, the Potency was “inactive”. In the case of `Cn1c(Oc2ccc(F)cc2)nc2c1c(=O)n(Cc1ccccc1Cl)c(=O)n2C`, the Potency is reported as “inactive”. In the case of `COc1ccc(C(=O)CN2CCN(S(=O)(=O)c3ccc(C(C)C)cc3)CC2)cc1`, the Potency is reported as “inactive”. In the case of `CCCN(C(=O)CCc1nc(-c2ccc(C)cc2)no1)c1ccc(OCC)cc1`, the Potency is reported as “inactive”. With `O=C(NCCC1=CCCCC1)c1ccc2c(c1)N(Cc1cccc(Cl)c1)C(=O)c1ccccc1S2(=O)=O` the Potency was “inactive”. For `CC(=O)c1ccc(NC(=O)c2ccc(-c3nc(CSc4ccc(C)cc4)c(C)o3)cc2)cc1`, the Potency was “inactive”. With `CN(C)C(=O)COC(=O)Cc1ccc(OC(=O)c2ccc(N=C(N)N)cc2)cc1` the Potency was “inactive”. For `Cn1c(SCc2ccc(F)cc2)nc2ccc(C(=O)NCc3ccc(F)cc3)cc21`, the Potency was “inactive”. With `CCOC(=O)c1cccc(NC(=O)CCn2c(-c3ccc(F)cc3)cc(C(=O)OCC)c2C)c1` the Potency was “inactive”. For `CCOc1ccc(NC(=O)CN(c2ccc(Cl)cc2C)S(=O)(=O)c2ccccc2)cc1`, the Potency was “inactive”. With `COc1ccc(CNC(=O)Nc2ccc3c(c2)N(C)C(=O)c2ccccc2S3)cc1OC` the Potency was “inactive”. In the case of `OCCCn1c(-c2ccc(F)cc2)csc1=Nc1ccc(F)cc1`, the Potency is reported as “inactive”. With `COc1ccc2sc(N(Cc3cccnc3)C(=O)c3ccco3)nc2c1` the Potency was “inactive”. With `O=C(CSc1nccn1Cc1ccco1)Nc1cc(C(F)(F)F)ccc1Cl` the Potency was “inactive”. For `O=C(Cn1cc(S(=O)(=O)Cc2ccccc2Cl)c2ccccc21)Nc1cccc(C(F)(F)F)c1`, the Potency was “inactive”. In the case of `COc1cc(NS(=O)(=O)c2ccc3c(c2)CCCN3C(C)=O)cc(OC)c1OC`, the Potency is reported as “inactive”. With `CC(=O)c1ccc(N2CCN(c3ncnc4onc(C)c34)CC2)cc1` the Potency was “inactive”. For `Cc1ccc(CN2CCCn3nc(C(=O)NCc4cc(C)ccc4C)cc3C2=O)cc1`, the Potency was “inactive”. In the case of `COc1ccc(Br)cc1CNC(=O)CSc1n[nH]c(-c2ccccc2)n1`, the Potency is reported as “inactive”. In the case of `Cc1ccccc1CN1c2ccccc2-c2nc(SCC(=O)Nc3cc(F)ccc3F)ncc2S1(=O)=O`, the Potency is reported as “inactive”. With `O=C1CCCc2cc(S(=O)(=O)NCC3CCC(C(=O)Nc4ccccc4F)CC3)ccc2N1` (centres undefined) the Potency was “inactive”. For `CCOc1ccc(CCNC(=O)CSCc2nc(-c3cccc(C)c3)oc2C)cc1OCC`, the Potency was “inactive”. In the case of `COc1ccccc1CCNC(=O)C(=O)NCC(c1cccs1)S(=O)(=O)c1ccccc1` (centres undefined), the Potency is reported as “inactive”. For `COc1ccc(S(=O)(=O)N2CCC(c3nnnn3-c3ccccc3)CC2)cc1OC`, the Potency was “inactive”.
